Hits are enriched below; roughly 2.7% of the tested compounds scored in any of these assays.
Env fusion inh: inhibitors of HIV-1 Env-driven cell-cell fusion, primary screen, HeLa-JRFL effector, CEM21 target cells, luciferase; inhibition, % at 12.3 µM; 360,000 tested, 1.1% active; AID 651610, 2012;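 active means mean replicate inhibition score of at least 50 and every replicate individually at or above 50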;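 further: 0% = plate neutral controls and 100% = maraviroc near 300 nM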
Wnt bcat act: Wnt/beta-catenin pathway activators, primary screen, cell-based, plate reader, single point; Wnt/beta-catenin reporter cell assay, activator; activation, % at 9.35 µM; 300,000 tested, 1.2% active; in the data active means activation above about 30%, passing the limit was not always enough;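 further: 0% = neutral control wells and 100% = positive control wells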
INS-1E GSIS act: GLuc luminescence reporter in INS-1E cells, primary screen for activators of glucose-dependent secretion of insulin; 370,000 tested, 0.61% active; activation, % at 16.6 µM; AID 743287, 2014; INS-1E GLuc reporter insulin secretion, 2-3 h;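 active means lowest replicate activation of at least 40%, so every replicate reaches that level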;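 further: 0% = median of neutral control wells and 100% = median of IBMX positive control wells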
F508del corr: F508del CFTR correction, initial screen, CFBE line, single point | CFBE cells, YFP halide quenching; stimulated with forskolin plus potentiator P3; % fluorescence drop versus neutral controls | activity (quench increase), % at 7.58 µM | 350,000 tested, 0.36% active;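 active means mean added fluorescence quench of at least 8% versus neutral control, with both replicates also reaching 8%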;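 further: cells transiently co-express mutant CFTR-F508del with the halide-sensitive YFP; corrector assay measuring rescue of mutant channel to the surface after 24 h compound exposure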
MITF TRPM1 HTS: activators of MITF-driven TRPM1 promoter reporter, primary screen, cell-based, SK-MEL-5, luciferase, single point | 300,000 tested, 0.75% active | activation, % at 12.5 µM | AID 588334, 2011 | SK-MEL-5 TRPM1-promoter luciferase, 24 h; % of positive control, neutral wells = 0;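 active means mean activation of at least 80% with every replicate also reaching 80%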;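 further: 0% = neutral control wells and 100% = parthenolide positive control wells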
* hit, by the source's call; ? = inconclusive; · = not tested or not shown; [ ] = another dose, or the depositor's remark.

SMILES	Env fusion inh	Wnt bcat act	INS-1E GSIS act	F508del corr	MITF TRPM1 HTS
CCCNC(=O)C1(C)CCCN(C(=O)c2ccc3c(c2)CCO3)C1 (stereo not given)	-5	0	9	-3	·
Cc1noc(C)c1NC(=O)Nc1ccc2c(c1)C(=O)N([C@H](C)CO)C[C@@H](C)[C@H](CN(C)Cc1ccc(Oc3ccccc3)cc1)O2	·	·	3	-1	·
CC=Cc1ccc2n(c1=O)C[C@H]1[C@H](CO)[C@@H](C(=O)NCc3ccncn3)N(C(=O)NC3CCCC3)[C@@H]21 (mixture of isomers)	-3[16.7 µM]	·	3	·	·
COc1ccc(NC(=O)Cn2nnc(-c3ccc(CN4CCOCC4)cc3)n2)c(OC)c1	-40	-2	·	·	·
COc1ccc2sc(N(CCCN(C)C)C(=O)c3ccc(S(=O)(=O)N4CCCC4)cc3)nc2c1	-15	1	-10	-1	3
CCCCCCOC(=O)C[N+](C)(C)CCOC1CC2CCC1(C)C2(C)C (stereo not given)	-80	·	·	·	·
COc1cc(/C=N/Nc2ccc(Cl)c(C(=O)O)c2)ccc1OC(=O)c1cccs1	1	37*	-14	1	-5
COc1ccc(/C=N/Nc2nonc2N)c(OC)c1	65*	-6	15	-1	-4
COc1ccc(C2=Nc3ccccc3N(C(=O)Cc3cc(OC)cc(OC)c3)C2C(=O)NC(C)(C)C)cc1 (stereo not given)	55*	2	-15	3	·
O=C(C[C@@H]1C=C[C@@H](NC(=O)c2ccccc2)[C@@H](CO)O1)NCc1ccc(Oc2ccccc2)cc1	?	·	-4	-3	·
COc1ccc(-c2nn(C)c(=O)c3ccccc23)cc1NC(=O)Cn1nc(C)c2ccccc2c1=O	76*	1	15	·	-15
O=C(C[C@@H]1C=C[C@@H](NC(=O)c2cccc(F)c2)[C@@H](CO)O1)NCc1ccccc1	14[16.7 µM]	·	1	1	·
COc1ccc(CNc2ccc(Br)cc2)cc1	-9	43*	-11	3	58
CCCNC(=O)[C@@H]1[C@@H](CO)[C@@H]2Cn3c(ccc(-c4cccc(OC)c4)c3=O)[C@H]1N2CCC	·	·	-4	-1	·
Cc1ccc(C(=O)CSc2nc(C(C)C)nc3ccccc23)cc1	-17	36*	0	-2	-6
COC(=O)[C@]1(Cc2ccccc2)N[C@H](CN(C)C(=O)Nc2ccccc2)[C@@H]2C(=O)N(Cc3ccccc3)C(=O)[C@@H]21	-30	-1	-25	2	-4
CCN(C[C@H]1N[C@@](Cc2ccccc2)(C(=O)OC)[C@H]2C(=O)N(Cc3ccccc3)C(=O)[C@@H]12)C(=O)Nc1ccc(C)cc1	-45	7	-25	3	-12
Cc1ccc(C(=O)/C=C/Nc2ccc([N+](=O)[O-])cc2Br)cc1	·	11	·	·	87*
CCCNC(=O)C[C@@H]1CC[C@@H]2[C@@H](COc3ccc(NC(=O)c4ccc(Cl)cc4)cc3C(=O)N2C)O1	8[16.7 µM]	·	-3	0	·
CCCC(=O)Nc1ccc2c(c1)OC[C@H](C)N(Cc1ccncc1)C[C@H](C)[C@H](OC)CN(C)C2=O	63*[16.7 µM]	·	10	-3	·
CC(=O)Nc1cccc(NC(=O)c2ccc(C(=O)Nc3cccc(NC(C)=O)c3)nc2)c1	-11	30	-1	-7	-4
COc1ccc(C(=O)c2oc3ccc(OC)cc3c2N)cc1	-40	47*	·	7	102*
CO[C@@H]1CN(C)C(=O)c2ccc(NC(=O)Nc3c(C)noc3C)cc2OC[C@H](C)N(C)C[C@@H]1C	-6[16.7 µM]	·	21	1	·
O=C(C[C@@H]1C=C[C@H](NC(=O)NC2CCCCC2)[C@H](CO)O1)NCc1ccc(Cl)cc1	31[16.7 µM]	·	-11	0	·
Cc1ccc(-c2n[nH]c(=S)n2/N=C/c2c(C)nn(-c3ccccc3)c2C)cc1	3	1	203*	·	0
SMILES	Env fusion inh	Wnt bcat act	INS-1E GSIS act	F508del corr	MITF TRPM1 HTS
CCC(=O)NCCc1nc2cc(NC(=O)c3ccc(Cl)cc3)ccc2n1C	-24	37*	-8	0	123*
C[C@@H]1CN([C@@H](C)CO)C(=O)c2cc(NC(=O)Nc3cccc4ccccc34)ccc2O[C@@H]1CN(C)Cc1ccc(C(F)(F)F)cc1	-3[16.7 µM]	·	-14	2	·
FC(F)(F)c1nc(-c2ccncc2)ncc1-c1nnnn1-c1ccccc1	-18	-6	·	·	-8
O=C(c1cc2cc(Br)ccc2[nH]1)N1CCc2ccccc21	-1	4	11	-2	15
Nn1c(SCc2cccc(F)c2)nnc1-c1cccnc1	18	7	-36	0	·
CCCNC(=O)C[C@@H]1C[C@H]2c3cc(NC(=O)C4CCOCC4)ccc3O[C@H]2[C@H](CO)O1	-10[16.7 µM]	·	-7	2	·
COCC(=O)N(C)C[C@H]1Oc2cc(C#CCC(C)C)ccc2S(=O)(=O)N([C@@H](C)CO)C[C@@H]1C	18[16.7 µM]	·	-4	-2	·
C[C@@H]1CCCCO[C@H](CN(C)Cc2ccc(C(=O)O)cc2)[C@@H](C)CN([C@@H](C)CO)C(=O)c2cc(NC(=O)C3CCCCC3)ccc2O1	-1[16.7 µM]	·	8	-1	·
Cn1c(NCc2c(O)ccc3ccccc23)nc2ccccc21	71*	·	·	·	·
C/C(=N\NC(=O)c1ccc(Cl)c(Cl)c1)c1ccc(Br)s1	·	·	102*	·	-4
O=C(C[C@@H]1CC[C@@H]2[C@H](COC[C@H](O)CN2Cc2cc(F)cc(F)c2)O1)NC1CCC1	·	·	-2	0	·
Cc1ccc(-c2nn(-c3ccccc3)cc2C=O)o1	-107	46*	-7	2	22
COC(CNC(=O)[C@H](Cc1ccccc1)N1Cc2ccccc2C1=O)OC	-2	0	-7	8.5*	-7
Cc1ccc(-c2cccc(CN3CCN(C(C)C)C(CCO)C3)c2)o1 (stereo not given)	-2	-1	0	11*	4
CC(C)NC(=O)N(C)C[C@@H]1OCCCC[C@H](C)Oc2ccc(N(C)C)cc2C(=O)N([C@H](C)CO)C[C@H]1C	-3[16.7 µM]	·	10	2	·
CCCCCCCCOC(=O)c1nc(Cl)c(Cl)c(N)c1Cl	·	-1	60*	-1	-10
COc1ccc(NC(=O)Nc2ccc3c(c2)C(=O)N([C@@H](C)CO)C[C@@H](C)[C@H](CN(C)Cc2ccc(C(F)(F)F)cc2)OCCCC[C@@H](C)O3)cc1	?	·	-13	-3	·
C[C@H]1Cn2cnc(C(=O)Nc3ccc(CNC(=O)OC(C)(C)C)cc3)c2C(=O)N1	?	-2	0	4	·
CC(=O)Nc1ccc2c(c1)C(=O)N(C)[C@H]1CC[C@@H](CC(=O)NCc3ccc4c(c3)OCO4)O[C@@H]1CO2	8[16.7 µM]	·	12	-1	·
COC(=O)c1c2oc(c1C(=O)OC)C(=O)N[C@H](Cc1ccccc1)Cn1cc(nn1)[C@@H](Cc1ccccc1)NC(=O)N[C@@H](CO)CC2	-16[16.7 µM]	·	·	-3	·
O=S(=O)(Cc1noc(-c2ccccc2Cl)n1)c1ccccn1	-21	40*	2	2	?
Cc1cc(C)c2nc(Nc3nc(CSc4nc5ccccc5[nH]4)cc(=O)[nH]3)nc(C)c2c1	83*	1	14	-1	-15

Source: PubChem BioAssay (Broad Institute)
